Assay results from the supplement of paper PMC12669032.
Values without a mark were called inactive.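 Rule for the calls: active = AUC reduced over 20% with Padj below 0.05 in at least 2 of 3 replicates; inactive = otherwise.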

Key:
Assay in all cases: growth AUC relative to DMSO control (median of replicates) (fraction); higher = more growth (less inhibition), active = hit call of the paper
Settings in all cases: 20 µM; 24 h
Coprococcus comes = tested on: Coprococcus comes
Outline: (§1)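 Gut bacterial monocultures were grown anaerobically at 37 °C in mGAM from a starting OD600 of 0.05 with 20 µM compound (1% DMSO), in round-bottom 96-well plates under pierced gas-permeable seals, and OD600 was read hourly for 24 h. With the minimum OD set to 0, area under the growth curve was normalised to the plate median of solvent-only wells, or to row and column medians on the industrial chemical plate. Each value is the median of three biological replicates grown on separate days.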

Escherichia coli ED1a = tested on: Escherichia coli ED1a
Outline: as §1

Escherichia coli IAI1 = tested on: Escherichia coli IAI1
Outline: as §1

Eubacterium rectale = tested on: Eubacterium rectale
Outline: as §1

[1] = tested on: Fusobacterium nucleatum subsp. animalis
Outline: as §1

Lactobacillus gasseri = tested on: Lactobacillus gasseri
Outline: as §1

Lactobacillus paracasei = tested on: Lactobacillus paracasei
Outline: as §1

Odoribacter splanchnicus = tested on: Odoribacter splanchnicus
Outline: as §1

[2] = tested on: Parabacteroides distasonis
Outline: as §1

Parabacteroides merdae = tested on: Parabacteroides merdae
Outline: as §1

| Structure (SMILES) | growth AUC (Coprococcus comes) | growth AUC (Escherichia coli ED1a) | growth AUC (Escherichia coli IAI1) | growth AUC (Eubacterium rectale) | growth AUC [1] | growth AUC (Lactobacillus gasseri) | growth AUC (Lactobacillus paracasei) | growth AUC (Odoribacter splanchnicus) | growth AUC [2] | growth AUC (Parabacteroides merdae) |
| --- | --- | --- | --- | --- | --- | --- | --- | --- | --- | --- |
| CC(CNC(=S)[S-])NC(=S)[S-].[Zn+2] (mixture of isomers) | 1.04 | 0.997 | 0.983 | 1.15 | 1.08 | 0.956 | 1.14 | 0.945 | 1.01 | 1.02 |
| CN(C(=O)NC(C)(C)c1ccccc1)c1ccccc1 | 1.01 | 1.01 | 0.974 | 0.981 | 0.909 | 1.01 | 0.951 | 1.1 | 0.952 | 1 |
| COc1cc(OC)nc(NC(=O)NS(=O)(=O)c2c(Cl)nc3ccccn23)n1 | 0.981 | 1.01 | 1.01 | 1.01 | 1.13 | 1.06 | 1.11 | 0.984 | 1.02 | 1.04 |
| CCCOc1nc2ccc(I)cc2c(=O)n1CCC | 1.04 | 0.991 | 0.974 | 0.996 | 0.973 | 0.833 | 0.976 | 1.05 | 0.647 (active) | 0.923 |
| CCCCCCC(C)OC(=O)C(C)Oc1ccc(Cl)cc1C (stereo not given) | 0.994 | 0.985 | 0.999 | 0.96 | 0.956 | 1 | 0.909 | 1.03 | 1.01 | 0.989 |
| CCNc1nc(Cl)nc(N(CC)CC)n1 | 1.02 | 1.02 | 0.971 | 1.04 | 1.11 | 0.925 | 0.997 | 1.04 | 1.07 | 1 |
| COC(=O)CC(NC(=O)[C@@H](NC(=O)OC(C)C)C(C)C)c1ccc(Cl)cc1 (stereo not given in full) | 0.954 | 1.02 | 0.986 | 0.993 | 1.11 | 1.01 | 0.992 | 0.87 | 0.954 | 1.01 |
| CCN(Cc1c(F)cccc1Cl)c1c([N+](=O)[O-])cc(C(F)(F)F)cc1[N+](=O)[O-] | 0.784 | 0.982 | 0.986 | 0.896 | 0.937 | 0.896 | 1.03 | 1.03 | 0.934 | 0.903 |
| CCOC(=O)Cn1c(=O)sc2cccc(Cl)c21 | 0.959 | 1.01 | 0.957 | 0.996 | 0.994 | 1.04 | 0.993 | 0.979 | 1.07 | 0.98 |
| COc1ccc(NC(=O)N(C)C)cc1Cl | 1.03 | 0.981 | 0.957 | 1.01 | 0.973 | 0.916 | 1.02 | 1.1 | 0.99 | 0.916 |
| O=[N+]([O-])c1ccc2c(c1)Cc1ccccc1-2 | 0.98 | 0.984 | 0.989 | 1.07 | 0.897 | 1.03 | 0.998 | 0.982 | 1.1 | 0.992 |
| CN1CCC[C@H]1c1cccnc1 | 0.984 | 0.99 | 1.01 | 0.978 | 0.98 | 0.941 | 0.991 | 0.989 | 1.02 | 0.993 |
| CN(C)C(=O)NC1CCCCCCC1 | 1.03 | 0.999 | 0.998 | 1.06 | 1.04 | 1.04 | 0.978 | 0.948 | 1.02 | 1.01 |
| COc1cc(OC)nc(NC(=O)NS(=O)(=O)Nc2ccccc2C(=O)C2CC2)n1 | 0.952 | 1 | 0.978 | 0.807 | 0.97 | 1.07 | 1.01 | 0.963 | 0.964 | 0.913 |
| CC(C)CCCCCOC(=O)C(C)Oc1ccc(Cl)cc1Cl (stereo not given) | 1.01 | 0.979 | 1.02 | 1.21 | 1.06 | 0.817 | 0.962 | 0.814 | 0.925 | 0.9 |
| c1ccc2[nH]c(-c3cscn3)nc2c1 | 0.96 | 1.01 | 0.989 | 0.878 | 0.97 | 1 | 0.991 | 0.962 | 0.974 | 0.972 |
| COc1c(I)cc(C#N)cc1I | 0.973 | 1 | 0.975 | 1 | 0.981 | 0.895 | 0.911 | 1.03 | 0.966 | 0.944 |
| CSC(=O)c1cccc2nnsc12 | 1.01 | 0.994 | 0.981 | 1.03 | 1.12 | 0.934 | 0.953 | 1.01 | 0.921 | 1.01 |
| COC(=O)c1ccc(I)cc1S(=O)(=O)[N-]C(=O)Nc1nc(C)nc(OC)n1.[Na+] | 0.947 | 1.02 | 0.948 | 1.07 | 1.14 | 0.919 | 0.969 | 1.07 | 0.95 | 1.01 |
| COC(=O)c1ccc(CNS(C)(=O)=O)cc1S(=O)(=O)NC(=O)Nc1nc(OC)cc(OC)n1 | 1.04 | 1.02 | 1.01 | 1.01 | 0.977 | 0.961 | 0.925 | 1.07 | 1.03 | 1.02 |
| CCCCOCCOCCOCc1cc2c(cc1CCC)OCO2 | 1.06 | 1.03 | 1 | 0.84 | 0.992 | 1.03 | 1.01 | 1.07 | 0.529 (active) | 0.924 |
| COC(=O)c1c(Cl)c(Cl)c(C(=O)OC)c(Cl)c1Cl | 1.05 | 0.979 | 0.995 | 1.16 | 0.963 | 0.974 | 0.982 | 1.1 | 0.979 | 1.01 |

| Structure (SMILES) | growth AUC (Coprococcus comes) | growth AUC (Escherichia coli ED1a) | growth AUC (Escherichia coli IAI1) | growth AUC (Eubacterium rectale) | growth AUC [1] | growth AUC (Lactobacillus gasseri) | growth AUC (Lactobacillus paracasei) | growth AUC (Odoribacter splanchnicus) | growth AUC [2] | growth AUC (Parabacteroides merdae) |
| --- | --- | --- | --- | --- | --- | --- | --- | --- | --- | --- |
| CCCOC(=O)c1ccc(C(=O)OCCC)nc1 | 1.05 | 1 | 1 | 1.03 | 0.944 | 0.966 | 0.861 | 1.07 | 1 | 0.986 |
| CC(Oc1ccc(Cl)cc1Cl)C(=O)NC(C)(C#N)C(C)C (stereo not given) | 1.02 | 0.989 | 1.01 | 1.13 | 0.972 | 0.803 | 0.997 | 0.838 | 0.65 (active) | 0.981 |
| CCNc1nc(N)nc(Cl)n1 | 0.995 | 1 | 1 | 1.02 | 1.04 | 0.933 | 0.891 | 1.02 | 1.02 | 1.02 |
| CC(C)N(C(=O)C(=O)O)c1ccccc1 | 1.03 | 1.06 | 1.05 | 1.11 | 1.09 | 1.07 | 1.02 | 1.05 | 1.07 | 1.03 |
| CCCCOC(=O)[C@@H](C)Oc1ccc(Oc2ccc(C(F)(F)F)cn2)cc1 | 0.961 | 0.989 | 0.997 | 0.918 | 0.789 | 0.915 | 0.993 | 0.977 | 0.844 | 0.96 |
| Br[C@@H]1CC[C@@H](Br)[C@@H](Br)CC[C@@H](Br)[C@@H](Br)CC[C@H]1Br | 0.934 | 0.897 | 0.979 | 1 | 1.01 | 0.947 | 0.996 | 0.983 | 0.682 (active) | 0.931 |
| O=C(O)COc1cc(N2C(=O)C3=C(CCCC3)C2=O)c(F)cc1Cl | 1.01 | 1.01 | 1 | 1.03 | 1.02 | 0.967 | 1.05 | 1.03 | 1.03 | 1.04 |
| CC(C)c1nn(C(=O)NC(C)(C)C)c(=O)n1N | 1.02 | 1.02 | 1.02 | 0.971 | 0.994 | 1.07 | 1.02 | 1 | 1 | 1.02 |
| S=C([S-])NCCNC(=S)[S-].[Zn+2] | 0.994 | 0.998 | 0.992 | 1.1 | 0.978 | 0.966 | 1.01 | 0.999 | 1.01 | 0.974 |
| CC(C)NS(=O)(=O)NC(=O)c1cc(NC(N)=O)c(F)cc1Cl | 0.928 | 1.01 | 0.971 | 1.01 | 1 | 0.907 | 1.1 | 0.976 | 1.02 | 0.98 |
| CCOC(=O)C(C)Oc1ccc(Oc2nc3ccc(Cl)cc3o2)cc1 (racemic) | 0.993 | 0.967 | 0.949 | 0.987 | 0.929 | 0.91 | 0.97 | 1.01 | 0.824 | 0.969 |
| CCCCCCC(C)OC(=O)COc1nc(F)c(Cl)c(N)c1Cl (stereo not given) | 0.928 | 1 | 1.01 | 0.875 | 0.935 | 0.967 | 0.942 | 1.04 | 0.919 | 0.891 |
| Cc1nn(C)c(OCC(=O)c2ccccc2)c1C(=O)c1ccc(Cl)cc1Cl | 1.02 | 0.995 | 1 | 1.04 | 1.02 | 1.02 | 0.991 | 0.961 | 0.674 (active) | 0.926 |
| CCc1cccc(C)c1N(C(=O)CS(=O)(=O)[O-])C(C)COC.[Na+] (stereo not given) | 0.948 | 0.954 | 0.941 | 1.05 | 0.881 | 0.91 | 1.02 | 0.908 | 0.925 | 0.941 |
| CO/N=C(/C(=O)O)c1ccccc1CO/N=C(\C)c1cccc(C(F)(F)F)c1 | 0.977 | 0.986 | 0.979 | 1.07 | 1.04 | 0.948 | 1.02 | 0.775 | 0.985 | 0.99 |
| O=C(O)COc1ccc(Cl)c2cccnc12 | 0.997 | 1.05 | 1.04 | 1.02 | 1.11 | 1.07 | 1.01 | 1.01 | 1 | 1 |
| CC1=C(C(=O)Nc2ccccc2)CCCO1 | 1.01 | 0.992 | 0.981 | 0.974 | 0.969 | 0.952 | 1.03 | 1.05 | 0.974 | 1.01 |
| CON(C(=O)c1cc(C)oc1C)C1CCCCC1 | 0.992 | 1.01 | 0.968 | 1 | 1.03 | 1.05 | 0.991 | 1.02 | 1.05 | 0.982 |
| CCOC(=O)[C@@H](C)Oc1ccc(Oc2nc3ccc(Cl)cc3o2)cc1 | 1.01 | 1.03 | 1 | 0.876 | 1.02 | 0.991 | 1.03 | 1.09 | 0.999 | 0.971 |
| COC(=O)C(C)Oc1ccc(Cl)cc1C (stereo not given) | 1.04 | 0.991 | 1 | 0.997 | 1.03 | 1.06 | 1.01 | 1.02 | 1.02 | 1.05 |
| O=c1cc(Cl)[nH]nc1-c1ccccc1 | 0.973 | 0.956 | 0.954 | 0.939 | 0.995 | 0.992 | 0.748 | 1.02 | 1.02 | 0.982 |
